Sm TGR block: S. mansoni TGR enzyme inhibition | Q962Y6 | purified TGR, DTNB reduction, TNB absorbance 405 nm | Potency, µM (highest dose often 114 µM), for inactives: top-dose activity change, negative = inhibition, actives largely listed as inhibitors | 360,000 compounds, 3% hits; further: potency means the concentration at half of the fitted maximal effect; nearly all actives have a fitted effect of over 60% in size
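Kinetic colorimetric format: TGR-catalysed, NADPH-driven DTNB reduction monitored via TNB absorbance. Enzyme dispensed at 20 nM; compound exposure 15 min at room temperature before reaction start.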
Pf growth 96h: P. falciparum growth inhibition at 96 hour, primary screen for plastid delayed-death inhibitors; AID 504834; P. falciparum luciferase reporter growth, 96 h; 320,000 compounds, 6.9% hits; Potency, µM (titrated, usually from 28.7 µM), without a hit: at the top dose activity change, negative = inhibition, most hits filed as inhibitors; further: potency means the concentration at half of the fitted maximal effect
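96 h incubation, 37 C, 5% CO2, of luciferase-reporter P. falciparum-infected RBCs (2% hematocrit, 0.05% parasitemia final) with test compounds; endpoint luminescence.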
Pf growth 48h: P. falciparum growth inhibition at 48 hours (one generation). P. falciparum luciferase growth in erythrocytes, 48 h. Potency, µM (highest dose often 28.7 µM), for inactives: at the highest dose activity change, negative = inhibition, usual class: inhibitors. 310,000 compounds, 5.9% hits. AID 504832; further: potency means the concentration at half of the fitted maximal effect
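Read-out is firefly luciferase luminescence from an integrated reporter in P. falciparum, so falling signal marks reduced parasite growth. Infected erythrocytes were at 2% hematocrit and 0.1% parasitemia (final) in Albumax-supplemented RPMI 1640.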
HCMV antiviral: human cytomegalovirus inhibition; HFF cells, HCMV-luciferase reporter, 72 h; hits give low values; activity change, negative = inhibition, % at 57.5 µM; 410,000 compounds, 4.5% hits; in the data active means activity change below about -60%; inconclusive means no clear call, values can overlap the other calls; inactive means above about -39%
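Cell-based, HFFs, 1000 cells/well, 16 h 37C; cpds in DMSO + HCMV-luc, MOI 1 PFU/cell; 72 h 37C; OneGlo luminescence after 5 min RT; norm. to buffer vs Salinomycin 10uM.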
Giardia FBPA inh: blocks Giardia fructose-bisphosphate aldolase activity. purified Giardia FBPA. 290,000 compounds, 0.71% hits. Potency, µM (top dose mostly 59.6 µM), without a hit: at the highest dose activity, negative = inhibition, most hits filed as inhibitors. A8B2U2; further: potency means the concentration at half of the fitted maximal effect; nearly all actives have a fitted effect of over 55% in size
Target sequence (A8B2U2 whole entry, looked up): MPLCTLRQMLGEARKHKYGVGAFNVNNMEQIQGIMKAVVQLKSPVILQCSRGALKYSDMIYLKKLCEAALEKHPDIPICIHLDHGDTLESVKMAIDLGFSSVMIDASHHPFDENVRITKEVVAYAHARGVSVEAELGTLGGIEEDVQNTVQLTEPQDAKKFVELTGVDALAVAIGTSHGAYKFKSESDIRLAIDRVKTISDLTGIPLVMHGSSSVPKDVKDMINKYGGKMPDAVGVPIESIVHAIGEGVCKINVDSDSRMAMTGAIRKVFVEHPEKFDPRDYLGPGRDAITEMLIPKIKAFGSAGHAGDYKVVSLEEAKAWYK
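Giardia FBPA (40 nM reagent) was preincubated 10 min at RT with compound (up to 57.5 uM final), then substrate plus GAPDH/TPI/NAD/arsenate coupling system with diaphorase/resazurin was added; resorufin fluorescence (525/598 nm) was read after 20 min.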
Numbers without * were called inactive; ? = inconclusive; . = not tested or not shown; [ ] = remark or other dose. Only some compounds are listed: those with a hit (about 14% of all), similar ones and a draw of the others. Unless noted, the call rests on the fitted dose curve; in most records, active means well fitted curve in the direction sought with a large enough effect; inconclusive means small, poorly fitted or top-dose-only effect, or another doubt; inactive means no such curve, though single readings can be large; an effect the other way counts as inactive or inconclusive. On the % scale 0 is the no-effect control and ±100 the full control effect.

SMILES	Sm TGR block	Pf growth 96h	Pf growth 48h	HCMV antiviral	Giardia FBPA inh
CCOC(=O)c1ccc(NC(=S)N(CCCN(CC)CC)Cc2ccco2)cc1	4.7%	14.7µM*	?	-3.7	1.0%
CCNc1oc(COc2ccccc2F)nc1C#N	56.2µM*	.	53.7%	-10.8	0.2%
Cc1ccc(C2OC(=O)C=C2c2ccccc2)cc1 (centres undefined)	4.4%	0.0%	?	-30.6	.
CCCOC(=O)c1cccc(NC(=O)c2cccnc2)c1	12.2%[11.4 µM]	0.1%	.	-8.8	-0.4%
COc1ccc(C2c3[nH]c4ccccc4c3CCN2C(=O)c2cc3ncccn3n2)c(F)c1 (centres undefined)	5.4%[57.1 µM]	48.5%	13.1µM*	57.9	-4.9%
Cc1cc(Cl)nc(-n2nc(C)cc2C)n1	14.8%	-6.4%	-1.2%	?	-0.1%
Cc1nn2c(=O)cc(COC(=O)c3ccccc3NC(=O)c3cccs3)nc2s1	-6.1%	.	.	35.6	.
O=C(CSc1nnc(-c2ccco2)o1)Nc1c(F)cccc1F	-18.0%	1.0%	22.8%	-5.2	.
COc1cc(NS(=O)(=O)c2ccc(NC(=O)c3ccc(C(C)=O)cc3)cc2)nc(OC)n1	0.4%	.	.	-11.3	.
CC(=O)N/C(=N\c1nc(C)cc(C)n1)Nc1ccc2ccccc2c1	10.4%	20.8%	52.2%	-26.7	-0.5%
CCc1cccc(NC(=O)CN(C)C2=NS(=O)(=O)c3ccccc32)c1	1.3%	11.7µM*	?	-22.8	.
CC(=O)c1ccc(-n2c(CCC(=O)O)ccc2-c2ccc(Br)cc2)cc1	?	14.4%	10.0%	-32.9	10.5%
CCC(C)(C)NC(=O)C(c1ccc(OC)cc1)N(Cc1cccs1)C(=O)CCC(=O)Nc1cc(C)on1 (centres undefined)	-8.3%	3.4%	10.4µM*	-12.1	-0.6%
Nc1c(C(=O)OCC2CCCO2)c2nc3ccccc3nc2n1C1CCCC1 (centres undefined)	?	8.2%[5.75 µM]	10.4µM*	-16.8	-14.5%
CN1/C(=C\C(=O)c2ccco2)C(C)(C)c2ccccc21	44.7µM*	267.1%	1.65µM*	-71.2*	-23.1%
Cc1cccc(OCc2cc(=O)n3c(-c4ccccc4)csc3n2)c1C	0.8%	.	.	-102.8*	.
CCOC(=O)C1=C(C)N=c2s/c(=C/c3ccc(OCC(=O)O)c(OC)c3)c(=O)n2C1c1ccc(Cl)cc1 (centres undefined)	.	.	.	-3.0	.
O=C(CCl)Nc1cccc2ncccc12	44.7µM*	0.6%	2.33µM*	-98.6*	-26.3%
CCOCCn1c(CN(Cc2ccccc2)Cc2ccccc2)nc2c1c(=O)n(C)c(=O)n2C	3.1%	1.31µM*	.	-35.2	-3.3%
COc1ccc(N2CCN(C(=O)CSc3nnc(C4CC4)n3C3CC3)CC2)cc1	.	.	.	-5.7	.
CCN(CC(=O)NCc1cccs1)c1ccc(S(=O)(=O)N2CCN(C)CC2)cn1	9.2%	1.5%	-4.2%	-35.4	3.1%
COc1ccc(-c2nc(CSc3nnc(C)n4c3cc3sccc34)c(C)o2)cc1	-5.8%	.	.	32.9	.
COC(=O)[C@]12CCCCC=C1N(Cc1cccc3ccccc13)C(=O)[C@H](CC(=O)NCCC(C)C)C2	.	.	.	-61.2*	.
CCCCC[C@H](CC(=O)NO)C(=O)N[C@H](C(=O)N1CCC[C@H]1CO)C(C)C	.	.	.	.	-3.4%
CCN1C(C(=O)c2ccccc2)=C(OC(=O)c2ccc(Cl)cc2)c2ccccc2S1(=O)=O	-1.3%	.	.	-77.1*	.
SMILES	Sm TGR block	Pf growth 96h	Pf growth 48h	HCMV antiviral	Giardia FBPA inh
CN(C)S(=O)(=O)c1ccc(NC(=O)c2cc(-c3cccs3)nc3ccccc23)cc1	2.4%	?	?	1.8	-5.2%
CCOc1ccccc1NC(=O)CSc1nnc(Cc2cccn2C)n1-c1ccc(F)cc1	?	-26.3%	5.86µM*	-13.2	-6.5%
O=C(/C=C/c1ccco1)Nc1ccc(N2CCCC2)cc1	-27.5%	2.7%	2.3%	0.5	1.1%
Cc1cccc(NC(=O)c2sc3nc(N)c(C#N)cc3c2N)c1	-10.9%	?	?	82.1	-9.0%
O=C(N/N=C/c1ccc(Br)s1)c1cccc([N+](=O)[O-])c1	2.4%	4.15µM*	2.94µM*	-13.9	-2.3%
COC(=O)Cc1c[nH]c2cccc(OCC(O)CN(Cc3ccc([N+](=O)[O-])cc3)C(C)(C)C)c12 (centres undefined)	0.0%	3.29µM*	9.28µM*	6.8	-13.9%
COc1ccc(NC(=O)N(C)C[C@H]2Oc3c(NC(=O)c4nc5ccccc5s4)cccc3C(=O)N([C@@H](C)CO)C[C@H]2C)cc1	.	.	.	-102.5*	.
Cc1cc(CNC(=O)c2cc(-c3ccccc3)nc3ccccc23)nn1C	12.8%	1.0%	-12.5%	-0.3	-0.2%
COc1ccc(CC(=O)Nc2nc(-c3ccncc3)cs2)cc1	-6.8%	13.1µM*	?	-82.2*	-10.0%

Source: PubChem BioAssay
